# Laboratory results from the supplement of paper PMC7156485.
# ± gives the standard deviation of the averaged measurements.
# Key:
# Conditions in all cases: concentration: 10 µM; 24 h
# HCC1569 [1] = assay: cell number relative to DMSO (% of DMSO); higher = more cells (less growth inhibition / toxicity)
# Procedure, shortened: (§1)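 HCC1569 and TDF cells were seeded at 800 per well in 384-well plates in RPMI with 10% FBS and treated with compounds at 10 µM for 24 h at 37 °C, in triplicate. After fixation in 3.7% formaldehyde, cells were stained with a rabbit anti-H1.0 antibody, an AlexaFluor 647 secondary and DAPI, and six fields per well were imaged at ×10. H1.0 nuclear intensity or cell number is given as percent of the plate control, using the median of replicates, with HCC1569 values smoothed for positional effects.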
# TDF [2] = assay: as above
# Procedure, shortened: as §1
# TDF [3] = assay: H1.0 immunofluorescence intensity relative to DMSO (% of DMSO); higher = stronger H1.0 induction, active = 120 or more
# Procedure, shortened: as §1
# HCC1569 [4] = assay: H1.0 immunofluorescence intensity relative to DMSO (% of DMSO); higher = stronger H1.0 induction, active = 140 or more
# Procedure, shortened: as §1
# 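For H1.0 immunofluorescence intensity relative to DMSO in this document: TDF is a line of transformed human dermal fibroblasts of mesenchymal origin.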
# 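For cell number relative to DMSO in this document: TDF denotes transformed human dermal fibroblasts of mesenchymal origin.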
SMILES,cell number (HCC1569 [1]),cell number (TDF [2]),H1.0 immunofluorescence intensity (TDF [3]),H1.0 immunofluorescence intensity (HCC1569 [4])
COc1ccc2c(c1)c(CC(=O)O)c(C)n2C(=O)c1ccccc1 [1-benzoyl-5-methoxy-2-methylindole-3-acetic acid],101,104,96.8 (inactive),93.1 (inactive)
Clc1ccc(CCC(Cn2ccnc2)Sc2c(Cl)cccc2Cl)cc1.O=[N+]([O-])O (stereo not given) [Butoconazole nitrate],98.1,99.7,93 (inactive),115 (inactive)
CC(C)C1C2CCC(C2)C1N.Cl (stereo not given),99.9,105,93 (inactive),90.8 (inactive)
CC1OC(OCC2OC(Oc3cc(O)c4c(c3)OC(c3ccc(O)cc3)CC4=O)C(O)C(O)C2O)C(O)C(O)C1O (stereo not given) [Narirutin],101,103,94.7 (inactive),80.9 (inactive)
CCCNC(=O)NS(=O)(=O)c1ccc(Cl)cc1 [Chlorpropamide],101,96.2,93.2 (inactive),91.2 (inactive)
CCCC(=O)Oc1ccc2[nH]c(C(=O)c3cc4ccccc4[nH]3)cc2c1 [PDGF Receptor Tyrosine Kinase Inhibitor II],86.9,92.3,87.9 (inactive),165 (active)
CC(C)(C)c1ccc(S(=O)(=O)C=CC#N)cc1,50.3,92.1,98.3 (inactive),135 (inactive)
"O=C(Nc1cccc(-c2ccccc2)c1)OC1CCCCC1 [cyclohexyl [1,1'-biphenyl]-3-ylcarbamate]",105,94.2,93.4 (inactive),88.6 (inactive)
CN1C(CC(=O)c2ccccc2)CCCC1CC(O)c1ccccc1.Cl (stereo not drawn) [alpha-Lobeline hydrochloride],99.3,108,93.7 (inactive),103 (inactive)
CN1CCCN=C1C=Cc1cccs1.O=C(O)c1cc2ccccc2c(Cc2c(O)c(C(=O)O)cc3ccccc23)c1O [Pyrantel Pamoate],94.4,109,88.8 (inactive),115 (inactive)
CC(=O)C1(O)CCC2C3CCC4=CC(=O)CCC4(C)C3CCC21C (stereo not drawn) [17alpha-hydroxyprogesterone],98.8,98.3,99 (inactive),99.8 (inactive)
NS(=O)(=O)c1ccc2c(c1)C1C=CCC1C(c1ccc(Br)cc1)N2 (stereo not given),102,91.3,95.3 (inactive),114 (inactive)
COc1ccc(CC2c3cc(OC)c(OC)cc3CC[N+]2(C)CCC(=O)OCCCCCOC(=O)CC[N+]2(C)CCc3cc(OC)c(OC)cc3C2Cc2ccc(OC)c(OC)c2)cc1OC.O=S(=O)([O-])c1ccccc1.O=S(=O)([O-])c1ccccc1 (stereo not given) [Atracurium besylate],98.9,103,94.5 (inactive),110 (inactive)
Cn1ccc(NC(=O)c2cc(Oc3ccc(C(=O)N4CCC4)c(F)c3)c3c(c2)OC(C)(C)C3)n1,103,94.2,102 (inactive),105 (inactive)
CN1CCN(C2Cc3ccccc3Sc3ccc(Cl)cc32)CC1.O=C(O)C=CC(=O)O (stereo not given) [Clorotepine maleate],98.5,102,106 (inactive),118 (inactive)
"c1ccc(CNc2nc(NCc3ccccc3)c3ccccc3n2)cc1 [N~2~,N~4~-dibenzyl-2,4-quinazolinediamine]",33.7,39,156 (active),88.7 (inactive)
C=CC(C)(C=Cc1ccc(O)cc1)CCC=C(C)C (stereo not given) [Bakuchiol],84.7 ± 3.6,91.2 ± 4.6,97.7 (inactive),96.8 (inactive)
CC(C)NCC(O)COc1ccc(CC(N)=O)cc1 (racemic),109,101,93.8 (inactive),88.2 (inactive)
CC(=O)CCCCn1c(=O)c2c(ncn2C)n(C)c1=O [Pentoxifylline],103 ± 4.1,106 ± 5.2,92.8 (inactive),105 (inactive)
Nc1nc2ccccc2c2ccccc12 [6-phenanthridinamine],88.1,64.8,97.8 (inactive),117 (inactive)
O=C1NC(=O)C(c2ccccc2[N+](=O)[O-])=C1Nc1ccc(O)c(Cl)c1,96.8,107,97.8 (inactive),111 (inactive)
"COC(=O)C1C2CC3c4[nH]c5cc(OC)ccc5c4CCN3CC2CC(OC(=O)c2cc(OC)c(OC)c(OC)c2)C1OC (single isomer, unassigned; (-)) [(-)-Isoreserpine]",98.9,107,102 (inactive),98 (inactive)
NCC(O)c1ccc(O)c(O)c1.O=C(O)C(O)C(O)C(=O)O (stereo not drawn) [Norepinephrine-(+)-tartrate L (-)],100,99.2,91.4 (inactive),105 (inactive)
CC(=O)N1CCN(c2ccc(OCC3COC(Cn4ccnc4)(c4ccc(Cl)cc4Cl)O3)cc2)CC1 (stereo not given) [Ketoconazole],85.7 ± 11,97.3 ± 15,101 (inactive),118 (inactive)
CN(C)CCCN1c2ccccc2CCc2ccccc21.Cl [Imipramine.HCl],100,97.4,95.2 (inactive),100 (inactive)
